Assay outcomes deposited in PubChem BioAssay by National Center for Advancing Translational Sciences (NCATS).
GLP-1R inv ag: qHTS of GLP-1 Receptor Inverse Agonists (Inhibition Mode); hit rate 1.6% among 410,000; Glucagon-like peptide 1 receptor (Homo sapiens), P43220; HEK293 GLP-1R CRE-luciferase, luminescence, 24 h; GLP-1R form is constitutively active; Potency, µM (doses to about 38.3 µM), inactives show at the top dose activity change, negative = inhibition, usual class: inhibitors; further: potency means the concentration at half of the fitted maximal effect; on the % scale 0 is the no-effect control and ±100 the full control effect; nearly all actives have a fitted effect of over 55% in size
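Readout was luciferase luminescence, measured 12 min after detection reagent at room temperature. Beforehand, GLP-1R reporter HEK293 cells had sat 12 h, then received compounds for 24 hr at 37 deg C.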
ClpP mod: qHTS Assay for Activators of ClpP | ATP-dependent Clp protease proteolytic subunit (Bacillus subtilis (strain 168)), P80244 | purified B. subtilis ClpP, FRET peptide cleavage, 20 min | Potency, µM (series often up to 57.5 µM), without a hit: at the highest dose activity change, negative = active | hit rate 1.9% among 340,000; active means well fitted falling curve with a large enough effect; inconclusive means small, poorly fitted or top-dose-only effect; inactive means no such curve, though single readings can be large or run the other way; further: potency means the concentration at half of the fitted maximal effect; the source files actives as falling curves though it sought activators and does not explain the sign; nearly all actives have a fitted effect of over 65% in size
Target sequence (P80244 whole entry, looked up): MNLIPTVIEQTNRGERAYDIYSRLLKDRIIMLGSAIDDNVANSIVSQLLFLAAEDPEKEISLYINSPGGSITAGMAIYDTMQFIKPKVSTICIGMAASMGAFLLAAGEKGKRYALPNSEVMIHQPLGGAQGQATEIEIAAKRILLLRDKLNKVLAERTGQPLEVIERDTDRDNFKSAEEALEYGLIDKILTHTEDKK
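FRET quenching reversal measured ClpP activation: 10 microg/mL B. subtilis ClpP at pH 8 with the FRET-FV decapeptide, read at 430 nm after 320 nm excitation. The 20-min minus 0-min signal was scaled between DMSO/no-enzyme wells and ADEP (5.8 microM final).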
GLP-1R agonist: qHTS of GLP-1 Receptor Agonists; Glucagon-like peptide 1 receptor (Homo sapiens), P43220; AID 624172, 2012; HEK293 GLP-1R CRE-luciferase, luminescence, 4-6 h; cells express a hypersensitive GLP-1R form; hit rate 0.007% among 380,000; Potency, µM (series often up to 45.6 µM), without a hit: top-dose activation, actives largely listed as activators; further: potency means the concentration at half of the fitted maximal effect; % of control where 0% means no effect
p53 reactivator: qHTS assay for re-activators of p53 using a Luc reporter; hit rate 0.063% among 320,000; H1299 p53-A138V BP100-luciferase reporter, luminescence, 24 h; Potency, µM (titrated, usually from 92.2 µM), inactives show at the top dose activity change, positive = activation, actives largely listed as activators; further: potency means the concentration at half of the fitted maximal effect; % of control where 0% means no effect; nearly all actives have a fitted effect of over 45% in size
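p53-null H1299 cells stably carrying temperature-sensitive p53-A138V and a BP100-luciferase reporter were pinned with compounds (4-point, 1:5 series) and held 24 hrs at 37 deg C. Luminescence was read 10 min after detection reagent.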
LDHA inh: qHTS assay for inhibitors of human lactate dehydrogenase; L-lactate dehydrogenase A chain (Homo sapiens), P00338; purified LDHA, NADH/diaphorase-resazurin fluorescence; active compounds read low; activity change, % (values are at about 110 or 230 µM); hit rate 0.15% among 480,000; AID 1347041, 2019; in the data active means activity change below about -30%; inconclusive means mostly about -25% to -30%;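 further: plate controls were DMSO wells for no effect and wells without enzyme for full effect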
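Enzyme activity of human lactate dehydrogenase 5 (2 nM; 0.06 mM NADH, 0.2 mM pyruvate, 5 min, RT) is measured via a resazurin/diaphorase fluorescence readout of residual NADH.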
HEK293 tox: qHTS of GLP-1 Receptor Inverse Agonists: Cytotox Screen; HEK293 cAMP-luciferase reporter cells, luminescence, 24 h; Potency, µM (series often up to 38.3 µM), inactives show at the top dose activity change, negative = inhibition, hits mostly inhibitors; hit rate 0.13% among 410,000; AID 624418, 2012;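 further: loss of luciferase light is scored as toxicity; potency means the concentration at half of the fitted maximal effect; on the % scale 0 is the no-effect control and ±100 the full control effect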
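Luminescence readout: signal drop marks cytotoxicity. Plated cells grew 12 h at 37 °C, 5% CO2, received 23 nL compound for 24 h, then got luciferase reagent, read after 12 min at RT.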
An asterisk follows results filed as active. Hits are enriched below; roughly 2.9% of the tested compounds scored in any of these assays. Unless noted, the call rests on the fitted dose curve; in most records, active means well fitted curve in the direction sought with a large enough effect; inconclusive means small, poorly fitted or top-dose-only effect, or another doubt; inactive means no such curve, though single readings can be large; an effect the other way counts as inactive or inconclusive.

How did CCN1CCN(C(=O)COc2ccc3oc4c(c3c2)CCCC4)CC1 do in these assays?
GLP-1R inv ag: inconclusive; ClpP mod: -1.3%; GLP-1R agonist: -3.4%; p53 reactivator: 1.1%; LDHA inh: -1.4; HEK293 tox: inconclusive

How did CCOC(=O)c1ccc(N=C(CC)c2c(O)n(C)c(=O)n(C)c2=O)cc1 do in these assays?
GLP-1R inv ag: -30.8%; ClpP mod: 25.1µM*; GLP-1R agonist: -0.7%; p53 reactivator: 1.4%; LDHA inh: 5.4; HEK293 tox: -8.3%

How did Cc1cc(OCC(=O)N[C@H](C(=O)O)c2ccccc2)c2c3c(c(=O)oc2c1)CCC3 do in these assays?
GLP-1R inv ag: -0.1%; ClpP mod: 4.7%; GLP-1R agonist: -1.4%; p53 reactivator: 9.3%; LDHA inh: -1.2; HEK293 tox: 3.0%

Results for CCCCCn1c(=O)c(C(=O)NCc2ccc(Cl)cc2)c(O)c2ccccc21 ?
GLP-1R inv ag: 0.4%; ClpP mod: -29.6%; GLP-1R agonist: -0.1%; LDHA inh: 0.7; HEK293 tox: -23.9%

What do the screens show for `Clc1ccc(COC(Cn2ccnc2)c2ccc(Cl)cc2Cl)cc1` (stereo not drawn)?
GLP-1R inv ag: inconclusive; ClpP mod: 1.5%; GLP-1R agonist: -4.8%; p53 reactivator: 1.9%; LDHA inh: 0.1; HEK293 tox: -20.6%

How did CC(C)(O)C(=O)Nc1ccc([N+](=O)[O-])c(C(F)(F)F)c1 do in these assays?
GLP-1R inv ag: -22.8%; ClpP mod: 0.8%; GLP-1R agonist: 13.4%; p53 reactivator: -1.1%; LDHA inh: -3.7; HEK293 tox: -0.3%

How did CC(C)=CCN1CC[C@@]2(C)c3cc(O)ccc3C[C@@H]1C2C (stereo partly drawn) do in these assays?
GLP-1R inv ag: -17.0%; ClpP mod: -2.4%; GLP-1R agonist: 0.9%; p53 reactivator: -11.8%; LDHA inh: -6.2; HEK293 tox: -8.7%

How did C[C@@H]1CN([C@@H](C)CO)S(=O)(=O)c2ccc(Br)cc2O[C@H]1CN(C)C(=O)Nc1ccc(C(F)(F)F)cc1 do in these assays?
GLP-1R inv ag: 7.94µM*; ClpP mod: -0.6%; GLP-1R agonist: -0.4%; LDHA inh: -11.0; HEK293 tox: -8.3%

How did Cc1ccc(C(=O)C2CN(C)CC2C(=O)c2ccc(C)cc2)cc1 (stereo not drawn) do in these assays?
GLP-1R inv ag: inconclusive; ClpP mod: -0.6%; GLP-1R agonist: 4.7%; p53 reactivator: 8.0%; LDHA inh: -8.0; HEK293 tox: -2.4%

How did O=[N+]([O-])c1cc([As](=O)(O)O)ccc1O do in these assays?
GLP-1R inv ag: -5.9%; ClpP mod: 1.4%; GLP-1R agonist: -4.2%; p53 reactivator: 3.5%; LDHA inh: -5.8; HEK293 tox: -4.8%

What do the screens show for `COc1cccc(OP(=O)(Nc2ccccc2)Oc2cccc(OC)c2)c1`?
GLP-1R inv ag: 10µM*; ClpP mod: -2.7%; GLP-1R agonist: 7.3%; LDHA inh: -9.9; HEK293 tox: inconclusive

What do the screens show for `CCOC(=O)C1=C(N)OC2=C(C(=O)CCC2)C12C(=O)N(CC(N)=O)c1ccccc12` (stereo not drawn)?
GLP-1R inv ag: -13.8%; ClpP mod: -1.5%; GLP-1R agonist: -1.4%; p53 reactivator: 5.1%; LDHA inh: 9.6; HEK293 tox: -24.7%

What do the screens show for `O=C(CN1CCN(C(=O)CNC(=O)c2ccc(-c3ccccc3)cc2)CC1)Nc1ccccc1Cl`?
GLP-1R inv ag: 10µM*; ClpP mod: -16.8%; GLP-1R agonist: -1.4%; LDHA inh: -8.0; HEK293 tox: -29.2%

What do the screens show for `Cc1cccc(NP(=O)(Oc2ccccc2)Oc2ccccc2)c1C`?
GLP-1R inv ag: 10µM*; ClpP mod: 0.0%; GLP-1R agonist: 4.6%; p53 reactivator: -4.2%; LDHA inh: 0.4; HEK293 tox: -12.6%

What do the screens show for `COc1ccc(NC2=NCC(Cc3ccc(Br)cc3)S2)cc1` (stereo not drawn)?
GLP-1R inv ag: inconclusive; GLP-1R agonist: 23.7%; p53 reactivator: -12.7%; LDHA inh: -4.7; HEK293 tox: inconclusive

Results for CCOC(=O)C(O)(c1ccc(NC(=O)c2ccc(Cl)c(Cl)c2)cc1)C(F)(F)F (stereo not drawn) ?
GLP-1R inv ag: 5.01µM*; ClpP mod: -1.0%; GLP-1R agonist: 1.2%; p53 reactivator: 2.3%; LDHA inh: 1.6; HEK293 tox: -19.1%
